# Assay outcomes from PubChem BioAssay.
# An excerpt weighted towards active compounds, which were near 12% of everything screened.
# HP1b chromo inh = inhibitors of HP1-beta chromodomain binding to methylated histone tails. AlphaScreen HP1-beta / biotin-H3K9me3 peptide binding. Potency, µM (titrated, usually from 114 µM), for inactives: at the top dose activity change, negative = inhibition, actives largely listed as inhibitors. actives 0.56% (n = 390,000); note: nearly all actives have a fitted effect of over 70% in size
#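 HP1-beta protein (50 nM final) preincubated 30 min at room temperature with biotinylated H3(1-18)K9me3 peptide (50 nM) in PBS pH 7.4, 0.01% Tween-20, then compound added for 30 min. AlphaScreen streptavidin donor/nickel chelate acceptor beads (10 ug/mL final), 30 min dark, luminescence read.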
# Sfp inh = blocks B. subtilis Sfp PPTase activity; Q9F4F7; Biochemical Sfp PPTase activity, qHTS; Potency, µM, for the others: largest response in the series, negative = inhibition, usual class: inhibitors; actives 3.5% (n = 310,000); AID 1490;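 note: the enzyme is Sfp with the accession as filed and its product quenches rhodamine fluorescence; 0% = enzyme reaction without inhibitor and -100% = no enzyme wells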
#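 Sfp 15 nM + cpd, 15 min RT; start w/ rhodamine-CoA 5 uM, BHQ-2-YbbR 12.5 uM (final); 50 mM Hepes pH 7.6, 10 mM MgCl2, 0.01% NP-40, 0.01% BSA; read 525/598 nm at 0 and 30 min.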
# G9a block = inhibitors of human histone lysine methyltransferase G9a. Q96KQ7. Potency, µM (top dose mostly 102 µM), inactives show at the top dose activity, negative = inhibition, usual class: inhibitors. G9a H3K9 monomethylation, AlphaScreen, 2 h. AID 504332. actives 8.8% (n = 350,000); note: % is set by controls: 0 for no effect and ±100 for the full control effect; nearly all actives have a fitted effect of over 75% in size
#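 AlphaScreen detection with an anti-monomethyl H3K9 antibody quantified product after a 2 h room-temperature reaction containing 500 nM biotinylated H3K9 peptide, 20 µM SAM and 20 nM enzyme, which had been preincubated 15 min with compound.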
# JMJD2A Tudor inh = JMJD2A Tudor domain (human) inhibition. AlphaScreen JMJD2A-Tudor / H3K4me3 peptide binding. Potency, µM (titrated, usually from 114 µM), for inactives: top-dose activity change, negative = inhibition, hits mostly inhibitors. actives 4.4% (n = 390,000). AID 504339; note: % is set by controls: 0 for no effect and ±100 for the full control effect; nearly all actives have a fitted effect of over 50% in size
# BAZ2B inh = blocks human BAZ2B; Q9UIF8; AlphaScreen BAZ2B-H3K14Ac peptide displacement; Potency, µM (titrated, usually from 114 µM), without a hit: at the top dose activity change, negative = inhibition, usual class: inhibitors; actives 4.4% (n = 360,000); AID 504333; note: % is set by controls: 0 for no effect and ±100 for the full control effect; nearly all actives have a fitted effect of over 60% in size
# Target sequence (Q9UIF8 whole entry, looked up): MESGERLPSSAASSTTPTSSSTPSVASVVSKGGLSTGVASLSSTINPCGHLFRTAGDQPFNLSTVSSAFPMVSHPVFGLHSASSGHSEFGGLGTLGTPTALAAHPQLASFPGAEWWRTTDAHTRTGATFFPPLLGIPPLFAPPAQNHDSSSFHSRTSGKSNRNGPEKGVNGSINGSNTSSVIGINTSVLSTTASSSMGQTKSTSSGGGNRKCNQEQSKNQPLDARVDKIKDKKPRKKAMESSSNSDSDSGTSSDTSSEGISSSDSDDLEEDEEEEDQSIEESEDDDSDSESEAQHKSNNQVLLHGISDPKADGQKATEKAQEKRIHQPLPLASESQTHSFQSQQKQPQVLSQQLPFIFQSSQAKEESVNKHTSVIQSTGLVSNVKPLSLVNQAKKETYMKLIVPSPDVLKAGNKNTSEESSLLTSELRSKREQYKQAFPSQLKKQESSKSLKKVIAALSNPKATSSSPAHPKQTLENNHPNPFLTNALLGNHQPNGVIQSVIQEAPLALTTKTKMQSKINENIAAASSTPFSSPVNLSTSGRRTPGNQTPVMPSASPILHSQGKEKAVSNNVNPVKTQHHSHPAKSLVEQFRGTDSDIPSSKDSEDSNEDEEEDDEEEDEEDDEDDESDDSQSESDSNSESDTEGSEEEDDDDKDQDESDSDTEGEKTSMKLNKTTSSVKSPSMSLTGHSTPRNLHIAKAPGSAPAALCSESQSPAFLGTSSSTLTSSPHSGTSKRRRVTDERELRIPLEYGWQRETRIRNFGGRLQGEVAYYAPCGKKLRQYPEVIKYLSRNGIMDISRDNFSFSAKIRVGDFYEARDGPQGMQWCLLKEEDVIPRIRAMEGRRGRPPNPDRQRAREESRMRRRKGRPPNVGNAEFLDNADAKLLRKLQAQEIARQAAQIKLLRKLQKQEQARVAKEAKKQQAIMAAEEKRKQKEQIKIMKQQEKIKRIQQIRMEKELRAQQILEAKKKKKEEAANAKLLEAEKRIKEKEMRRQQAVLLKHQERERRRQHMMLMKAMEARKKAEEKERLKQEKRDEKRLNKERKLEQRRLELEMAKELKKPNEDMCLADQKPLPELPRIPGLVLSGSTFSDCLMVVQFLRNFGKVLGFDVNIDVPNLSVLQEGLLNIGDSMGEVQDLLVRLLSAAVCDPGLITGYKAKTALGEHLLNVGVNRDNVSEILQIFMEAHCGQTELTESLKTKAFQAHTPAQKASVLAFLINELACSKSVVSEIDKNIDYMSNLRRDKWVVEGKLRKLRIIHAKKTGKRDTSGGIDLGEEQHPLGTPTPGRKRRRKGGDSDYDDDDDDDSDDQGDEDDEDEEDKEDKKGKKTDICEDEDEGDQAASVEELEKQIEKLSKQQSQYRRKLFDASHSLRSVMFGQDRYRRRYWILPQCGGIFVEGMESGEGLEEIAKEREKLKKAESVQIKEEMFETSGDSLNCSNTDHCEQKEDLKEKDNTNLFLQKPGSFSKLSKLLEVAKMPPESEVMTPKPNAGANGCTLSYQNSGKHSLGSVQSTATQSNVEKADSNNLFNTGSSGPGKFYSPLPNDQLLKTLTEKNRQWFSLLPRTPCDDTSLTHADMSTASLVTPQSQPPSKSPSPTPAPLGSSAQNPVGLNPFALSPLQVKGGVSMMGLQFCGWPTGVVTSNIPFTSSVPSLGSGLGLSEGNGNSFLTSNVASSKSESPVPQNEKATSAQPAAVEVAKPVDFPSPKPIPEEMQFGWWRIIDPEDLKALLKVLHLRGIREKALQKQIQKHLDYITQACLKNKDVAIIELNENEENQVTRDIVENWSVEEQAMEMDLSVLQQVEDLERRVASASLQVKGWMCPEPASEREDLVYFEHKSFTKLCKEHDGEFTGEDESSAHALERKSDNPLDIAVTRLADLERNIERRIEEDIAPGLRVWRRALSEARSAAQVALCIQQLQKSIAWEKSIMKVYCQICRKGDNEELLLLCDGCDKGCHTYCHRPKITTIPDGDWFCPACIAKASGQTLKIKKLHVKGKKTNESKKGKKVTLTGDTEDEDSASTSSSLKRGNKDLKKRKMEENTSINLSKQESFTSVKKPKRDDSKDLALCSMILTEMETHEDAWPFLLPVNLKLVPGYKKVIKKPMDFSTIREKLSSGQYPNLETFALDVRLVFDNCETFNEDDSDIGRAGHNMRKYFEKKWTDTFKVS
#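 In this displacement format the biotinylated H3(5-23) peptide acetylated at Lys14 serves as ligand at 50 nM, with BAZ2B at 50 nM in PBS pH 7.4 containing 0.01% Tween-20. Donor and acceptor beads are 10 ug/mL final.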
# Starred values were filed as active, the others as inactive; ? = inconclusive; nt = no result shown; ! = repeats disagree; [ ] = dose if it differs, or a comment. Calls come from the whole dose curve; as a rule, active = well fitted curve in the direction sought with a large enough effect; inconclusive = small, poorly fitted or top-dose-only effect, or another doubt; inactive = no such curve, though single readings can be large; an effect the other way counts as inactive or inconclusive. Potency is the fitted concentration of half-maximal effect.
SMILES,HP1b chromo inh,Sfp inh,G9a block,JMJD2A Tudor inh,BAZ2B inh
Cc1ccccc1Cn1cnc2c([N+](=O)[O-])c(C)c(C)cc21,13.0%,3.3%,35.2%[59 µM],-29.4%,?
Cc1ccccc1NC(=O)C1C2CCC(O2)C1C(=O)O (stereo not given),12.1%,18.8%,-7.4%[59 µM],12.1%,11.3%
COC(=O)c1c(-c2cccs2)csc1NC(=O)c1cccnc1,102.5%,?,7.6%[59 µM],18.4%,31.2%
NC(=N\N=Cc1ccccc1)/C(N)=N/N=Cc1ccccc1,14.0%,nt,nt,-22.6%,nt
CCCCN1C(=O)C(=O)N(CC(=O)Nc2cc(Cl)ccc2OC)C1=O,16.3%,nt,8.7%[59 µM],-16.0%,1.5%
Cc1ccc(NS(=O)(=O)c2cc(C(=O)N3CCOCC3)ccc2C)cc1,34.4%,21.2%,-0.5%,-11.2%,-4.4%
CCOc1ccc(N2C(=O)CC(Sc3nc4ccc(OCC)cc4s3)C2=O)cc1 (stereo not given),70.1%,nt,nt,-7.9%,nt
COc1ccc(CCNC(=O)CSc2n[nH]c(N)n2)cc1OC,8.5%,17.9%,24.4%,-15.1%,5.5%
O=c1/c(=C\c2cccc(O)c2)sc2nc(-c3ccccc3)c(-c3ccccc3)n12,1.5%,-20.3%,?,-27.2%,5.62µM*
COc1ccc(C2=CC(=O)C[C@H](c3ccc(OC)cc3)C2)cc1,57.5%,nt,9.7%[2.33 µM],-9.2%,5.2%
Nc1[nH]nc2c1NN(c1ccc(Cl)cc1Cl)N2,-0.4%,-6.6%,?,-23.9%,25.1µM*
Cc1ccc(NCN2C(=O)C3C4CCC(C4)C3C2=O)cc1 (stereo not given),nt,1.1%,-3.1%,nt,2.8%
CCOc1cc(CNc2ccc(O)cc2)cc(Cl)c1OCc1ccccc1,35.5µM*,nt,?,44.7µM*,28.2µM*
Cc1cccc(NC(=O)CCNC(=O)c2ccccc2Cl)n1,33.5%,-1.8%,3.8%[12.7 µM],-3.4%,-1.8%
O=C(O)c1c[nH]c(=S)n1-c1ccc(F)cc1,50.5%,11.2µM*,28.2µM*,?,?
COc1cc(CC(=O)OCC(=O)Nc2ccc3c(c2)OCO3)cc(OC)c1OC,40.7%,12.8%,?,-7.7%,-2.9%
COc1cccc(/C=N/N2CCN(c3ccccc3OC)CC2)c1,-24.0%,0.1%,?,44.7µM*,?
CSc1cc(-c2ccccc2)[nH]c(=O)c1C#N,63.2%,25.2%,-46.8%,0.0%,-22.2%
O=S(=O)(NC(CO)Cc1ccccc1)c1ccc(Br)cc1F (stereo not given),15.7%,nt,nt,-14.4%,nt
O=C(Cc1ccccc1Cl)NC1(O)C(=O)c2ccccc2C1=O,49.0%,7.4%,56.2µM*,-2.4%,-0.1%
O=C1C2C3C=CC(C4CC34)C2C(=O)N1/N=C/c1ccc(-c2ccc(F)cc2[N+](=O)[O-])o1 (stereo not given),-23.8%,-24.3%,8.91µM*,?,?
CC(C)(C)c1ccc(-c2nc(N)nc(N)n2)cc1,31.6%,14.4%,nt,-20.8%,1.1%
COc1ccc(/C=N/N=C2/NC(=O)C(c3ccccc3)S2)c(OC)c1 (stereo not given),30.7%,1.4%,20.5%[59 µM],-7.6%,7.8%
O=C(CN(Cc1ccccc1)C1=NCCS1)c1ccc(Cl)cc1,62.1%,-8.1%,44.7µM*,15.8%,-0.5%
Cn1cc(CCNC(=O)CC2C(=O)NCCN2Cc2cccc(Oc3ccccc3)c2)cn1 (stereo not given),27.2%,-0.4%,35.5µM*,?,-32.7%
SMILES,HP1b chromo inh,Sfp inh,G9a block,JMJD2A Tudor inh,BAZ2B inh
CC(=O)c1c(C)[nH]c(C(=O)Nc2cccc(C)n2)c1C,34.2%,14.2%,nt,-20.5%,?
Clc1ccccc1C(c1ccccc1)(c1ccccc1)n1ccnc1,-15.9%,-60.3%,4.4%[59 µM],28.2µM*,22.4µM*
FC(F)(F)c1ccc(/C=N/N2CCN(Cc3ccccc3)CC2)cc1,?,13.8%,?,?,?
COC(=O)c1ccc(Cl)cc1NC(=O)N1CCC(CN2CCCC2)CC1,5.0%,nt,?,-18.8%,-1.8%
Nn1c(SCc2c(F)cccc2F)nnc1-c1ccccn1,-5.0%,15.6%,-35.9%,8.91µM*,12.6µM*
Nc1ncnc2c1ncn2[C@@H]1O[C@H](COP(=O)(O)OP(=O)(O)O)[C@@H](O)[C@H]1O,nt,50.1µM*!,35.0%[59 µM],nt,nt
CCOC(=O)c1c(NC(=S)Nc2ccc(OC)cc2)sc2c1CCC2,?,?,-47.5%[59 µM],-9.3%,?
COc1ccc(CCNC(=O)CSc2nnc(-c3ccccc3)o2)cc1OC,27.0%,13.1%,-8.4%[59 µM],-6.2%,nt
CCCOc1ccc(C(=O)CCNC(Cc2c[nH]c3ccccc23)C(=O)O)cc1 (stereo not given),44.5%,?,7.94µM*,-7.7%,-20.0%
CCOC(=O)Cc1csc(N/N=C\c2cccc(Br)c2)n1,8.4%,-25.8%,-27.5%[0.0925 µM],28.2µM*,-2.6%
Cc1ccc(NC(=O)CSCc2ccco2)cc1,14.4%,-2.3%,-39.3%,-22.9%,-20.3%
COc1ccccc1NNC(=O)c1cc(C(C)(C)C)nn1Cc1ccccc1,8.2%,9.8%,12.6µM*,-34.5%,?
CN1CCCN(S(=O)(=O)c2ccccc2)CC1,-15.1%,4.2%,-17.5%,?,4.3%
CCOc1ccc(-c2csc(Cn3c(CN4CCN(C)CC4)nc4ccccc4c3=O)n2)cc1,?,?,22.4µM*,22.4µM*,?
COc1ccc2c(CCNC(N)=S)c[nH]c2c1,-17.7%,2.1%,-41.8%,20µM*,89.1µM*
Cc1occc1C(=O)n1nnc2ccccc21,42.5%,31.6µM*,?,-6.9%,3.1%
Cc1nn(Cc2ccccc2Cl)c(C)c1NC(=O)c1noc(C(C)C)c1[N+](=O)[O-],6.4%,4.0%,-6.9%,-15.2%,-19.0%
COc1ccccc1N1CCN(CCCCCCOc2ccc(F)cc2)CC1,0.7%,-4.3%,50.1µM*,-33.8%,-37.4%
Cc1ccc(-c2nn(-c3ccccc3)c3[nH]c(=O)c(CNCCN(C)C)cc23)cc1,nt,?,7.8%[12.7 µM],nt,-7.0%
Cc1ccc(C(=O)Nc2ccccc2C(=O)NC(Cc2ccccc2)C(=O)O)cc1 (stereo not given),29.3%,-6.2%,-3.3%[59 µM],-8.3%[11.4 µM],?
O=C(c1ccco1)N1CCN(C(=O)c2cnn(-c3ccc(Cl)cc3)c2C2CCNCC2)CC1,38.3%,1.0%,70.8µM*,-10.3%,-5.1%
CCc1nnc(NC(=O)c2nc(S(=O)(=O)Cc3ccccc3)ncc2Cl)s1,17.8%[57 µM],?,28.2µM*,7.94µM*,?
CC(=O)c1ccc(OCC(O)CN2CCN(S(=O)(=O)c3c(C)c(C)cc(C)c3C)CC2)cc1 (stereo not given),7.4%,-6.4%,50.1µM*,-34.1%,-18.9%
Clc1ccc(CN2CCCCCCC2)cc1Cl,-38.0%,-25.1%,?,28.2µM*,-11.6%
